# Experimental data as given in the supplement of paper PMC8728848.
# The full list was thinned out, with the strongest signals kept by preference.
# B1: RS2L (Ralstonia solanacearum), B5RXL5_RALSO (protein)
# chain: MAQQGVFTLPANTSFGVTAFANAANTQTIQVLVDNVVKATFTGSGTSDKLLGSQVLNSGSGAIKIQVSVNGKPSDLVSNQTILANKLNFAMVGSEDGTDNDYNDGIAVLNWPLG
# Tests used:
# Test in all cases: glycan array binding signal (z-score within array); higher = stronger binding
# Details in all cases: glycan notation: IUPAC condensed, linker removed
# [1] = biological target: Fuc(a1-2)Gal(b1-3)GlcNAc(b1-2)Man(a1-3)[Fuc(a1-2)Gal(b1-3)GlcNAc(b1-2)Man(a1-6)]Man(b1-4)GlcNAc(b1-4)[Fuc(a1-6)]GlcNAc
# In short: (§1)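 Glycan array binding is given as a within-array Z-score, which can be read as non-binding when negative. The arrays, 3228 of them, came from the Consortium for Functional Glycomics database and were retained only where the protein sequence was available. Z-scores were averaged across arrays of the same protein sequence at different concentrations or buffers and across linkers.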
# [2] = biological target: Fuc(a1-2)Gal(b1-3)GlcNAc(b1-3)[Gal(b1-4)GlcNAc(b1-6)]Gal(b1-4)Glc
# In short: as §1
# [3] = biological target: Fuc(a1-2)Gal(b1-4)GlcNAc(b1-3)GalNAc
# In short: as §1
# [4] = biological target: Fuc(a1-2)Gal(b1-4)[Fuc(a1-3)]GlcNAc(b1-2)[Fuc(a1-2)Gal(b1-4)[Fuc(a1-3)]GlcNAc(b1-4)]Man(a1-3)[Fuc(a1-2)Gal(b1-4)[Fuc(a1-3)]GlcNAc(b1-2)Man(a1-6)]Man(b1-4)GlcNAc(b1-4)GlcNAc
# In short: as §1
# [5] = biological target: Fuc(a1-2)[GalNAc(a1-3)]Gal(b1-4)Glc
# In short: as §1
# [6] = biological target: Fuc(a1-2)[GalNAc(a1-3)]Gal(b1-4)[Fuc(a1-3)]GlcNAc(b1-3)GalNAc
# In short: as §1
# [7] = biological target: Fuc(a1-3)[Gal(b1-4)]GlcNAc(b1-3)GalNAc
# In short: as §1
# [8] = biological target: Gal(b1-3)GlcNAc(b1-3)Gal(b1-4)GlcNAc(b1-6)[Gal(b1-3)GlcNAc(b1-3)]Gal(b1-4)Glc
# In short: as §1
# [9] = biological target: Gal(b1-4)GlcNAc(b1-6)Gal(b1-4)GlcNAc
# In short: as §1
# [10] = biological target: GalNAc(b1-3)Gal
# In short: as §1
# [11] = biological target: GalNAc(b1-4)Gal(b1-4)Glc
# In short: as §1
# [12] = biological target: GalNAc(b1-6)GalNAc
# In short: as §1
# [13] = biological target: GlcNAc(a1-4)Gal(b1-4)GlcNAc(b1-3)Gal(b1-4)[Fuc(a1-3)]GlcNAc(b1-3)Gal(b1-4)[Fuc(a1-3)]GlcNAc
# In short: as §1
# [14] = biological target: GlcNAc(b1-3)Gal(b1-3)GalNAc
# In short: as §1
# [15] = biological target: GlcNAc(b1-3)GalNAc
# In short: as §1
# [16] = biological target: Kdn(a2-3)Gal(b1-4)Glc
# In short: as §1
# [17] = biological target: Kdn(a2-6)Gal(b1-4)GlcNAc
# In short: as §1
# [18] = biological target: Man(a1-2)Man(a1-2)Man(a1-6)[Man(a1-3)]Man
# In short: as §1
# [19] = biological target: Man(a1-2)Man(a1-3)[Man(a1-2)Man(a1-6)]Man(a1-6)[Man(a1-2)Man(a1-2)Man(a1-3)]Man
# In short: as §1
# [20] = biological target: Man(a1-2)Man(a1-3)[Man(a1-2)Man(a1-6)]Man(a1-6)[Man(a1-2)Man(a1-2)Man(a1-3)]Man(b1-4)GlcNAc(b1-4)GlcNAc
# In short: as §1
# [21] = biological target: Man(a1-2)Man(a1-6)[Man(a1-3)]Man(a1-6)[Man(a1-2)Man(a1-2)Man(a1-3)]Man
# In short: as §1
# [22] = biological target: Man(a1-2)Man(a1-6)[Man(a1-3)]Man(a1-6)[Man(a1-2)Man(a1-2)Man(a1-3)]Man(b1-4)GlcNAc(b1-4)GlcNAc
# In short: as §1
# [23] = biological target: Man(a1-3)[Man(a1-6)]Man
# In short: as §1
# [24] = biological target: Man(a1-3)[Man(a1-6)]Man(a1-6)[Man(a1-2)Man(a1-3)]Man(b1-4)GlcNAc(b1-4)GlcNAc
# In short: as §1
# [25] = biological target: Man(a1-3)[Man(a1-6)]Man(a1-6)[Man(a1-3)]Man
# In short: as §1
# [26] = biological target: Man(a1-3)[Man(a1-6)]Man(a1-6)[Man(a1-3)]Man(b1-4)GlcNAc(b1-4)GlcNAc
# In short: as §1
# [27] = biological target: Neu5Ac(a2-3)Gal(b1-3)GalNAc(b1-3)Gal(a1-4)Gal(b1-4)Glc
# In short: as §1
# [28] = biological target: Neu5Ac(a2-3)Gal(b1-3)GlcNAc
# In short: as §1
# [29] = biological target: Neu5Ac(a2-3)Gal(b1-4)GlcNAc(b1-2)Man(a1-3)[GlcNAc(b1-2)Man(b1-4)GlcNAc(b1-2)Man(a1-6)]Man(b1-4)GlcNAc(b1-4)GlcNAc
# In short: as §1
# [30] = biological target: Neu5Ac(a2-3)Gal(b1-4)GlcNAc(b1-6)[Neu5Ac(a2-3)Gal(b1-3)]GalNAc
# In short: as §1
# [31] = biological target: Neu5Ac(a2-6)Gal(b1-4)GlcNAc(b1-2)Man(a1-3)Man(b1-4)GlcNAc(b1-4)GlcNAc
# In short: as §1
# [32] = biological target: Neu5Ac(a2-6)GalNAc
# In short: as §1
# [33] = biological target: Neu5Ac(a2-6)GalNAc(b1-4)GlcNAc
# In short: as §1
# [34] = biological target: Neu5Ac(a2-8)Neu5Ac(a2-8)Neu5Ac
# In short: as §1
# [35] = biological target: Neu5Ac(a2-8)Neu5Ac(a2-8)Neu5Ac(a2-8)Neu5Ac(a2-3)[GalNAc(b1-4)]Gal(b1-4)Glc
# In short: as §1
# [36] = biological target: Neu5Ac(b2-6)Gal(b1-4)GlcNAc
# In short: as §1
# [37] = biological target: Neu5Gc(a2-3)Gal(b1-4)GlcNAc
# In short: as §1
binder,measurement,setting,value
B1,glycan array binding signal (z-score),[1],0.443
same,glycan array binding signal (z-score),[2],-0.211
same,glycan array binding signal (z-score),[3],-0.205
same,glycan array binding signal (z-score),[4],-0.175
same,glycan array binding signal (z-score),[5],-0.244
same,glycan array binding signal (z-score),[6],-0.233
same,glycan array binding signal (z-score),[7],-0.24
same,glycan array binding signal (z-score),[8],-0.246
same,glycan array binding signal (z-score),[9],-0.255
same,glycan array binding signal (z-score),[10],-0.243
same,glycan array binding signal (z-score),[11],-0.247
same,glycan array binding signal (z-score),[12],-0.243
same,glycan array binding signal (z-score),[13],-0.12
same,glycan array binding signal (z-score),[14],-0.245
same,glycan array binding signal (z-score),[15],-0.249
same,glycan array binding signal (z-score),[16],-0.242
same,glycan array binding signal (z-score),[17],-0.251
same,glycan array binding signal (z-score),[18],6.32
same,glycan array binding signal (z-score),[19],6.92
same,glycan array binding signal (z-score),[20],3.42
same,glycan array binding signal (z-score),[21],5.7
same,glycan array binding signal (z-score),[22],5.97
same,glycan array binding signal (z-score),[23],7.32
same,glycan array binding signal (z-score),[24],6.99
same,glycan array binding signal (z-score),[25],5.11
same,glycan array binding signal (z-score),[26],5.42
same,glycan array binding signal (z-score),[27],-0.25
same,glycan array binding signal (z-score),[28],-0.247
same,glycan array binding signal (z-score),[29],-0.245
same,glycan array binding signal (z-score),[30],-0.254
same,glycan array binding signal (z-score),[31],-0.245
same,glycan array binding signal (z-score),[32],-0.244
same,glycan array binding signal (z-score),[33],-0.242
same,glycan array binding signal (z-score),[34],-0.243
same,glycan array binding signal (z-score),[35],-0.22
same,glycan array binding signal (z-score),[36],-0.252
same,glycan array binding signal (z-score),[37],-0.242
